The campaign covered roughly 5,500 compounds. About 2,000 (36%) were called active. Another 18% or so got no clear call; they are omitted. Rule as the data show it: active = normalized growth mostly below about 0.91 (no sharp cut-off); inconclusive = no clear call, values can overlap the other calls; inactive = mostly above about 0.92. The list shows a part of the results.
Assay: chemical genetic growth profiling, strain panel (AID 1159580);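 also: tested at 20 µM; growth read once vehicle control cultures reached saturation at 30 °C; 1 = growth at the plate median or of vehicle wells; lower values mean less growth of the strain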
Conditions: growth OD

Measured: normalized growth

COc1ccc(CCN2CCC(Nc3nc4ccccc4n3Cc3ccc(F)cc3)CC2)cc1
active: S. cerevisiae deletion strains, locus YLR320W, strain mms22, active compounds read low 0.85 | S. cerevisiae deletion strains, locus YLR370C, strain arc18, active compounds read low 0.892 | S. cerevisiae deletion strains, locus YMR058W, strain fet3, active compounds read low 0.865 | S. cerevisiae deletion strains, locus YOR001W, strain rrp6, active compounds read low 0.881 | S. cerevisiae deletion strains, locus YOR270C, strain vph1, active compounds read low 0.607 | S. cerevisiae deletion strains, locus YOR290C, strain snf2, active compounds read low 0.633
inactive: S. cerevisiae deletion strains, locus YJR066W, strain TOR1, active compounds read low 0.931 | S. cerevisiae deletion strains, locus YKL009W, strain mrt4, active compounds read low 0.99 | S. cerevisiae deletion strains, locus YKL068W, active compounds read low 0.991 | S. cerevisiae deletion strains, locus YKL085W, strain MDH1 (second series), active compounds read low 1.04 | S. cerevisiae deletion strains, locus YKL085W, strain MDH1, active compounds read low 1.04 | S. cerevisiae deletion strains, locus YKL160W, strain elf1, active compounds read low 0.961 | S. cerevisiae deletion strains, locus YKL190W, strain CNB1, active compounds read low 0.992 | S. cerevisiae deletion strains, locus YKR001C, strain vps1, active compounds read low 0.999 | S. cerevisiae deletion strains, locus YKR026C, strain gcn3, active compounds read low 0.945 | S. cerevisiae deletion strains, locus YKR091W, strain srl3, active compounds read low 0.987 | S. cerevisiae deletion strains, locus YLL001W, strain dnm1, active compounds read low 0.954 | S. cerevisiae deletion strains, locus YLL026W, active compounds read low 0.974 | S. cerevisiae deletion strains, locus YLL041C, strain sdh2, active compounds read low 0.969 | S. cerevisiae deletion strains, locus YLR027C, strain aat2, active compounds read low 0.978 | S. cerevisiae deletion strains, locus YLR039C, strain RIC1, active compounds read low 1.19 | S. cerevisiae deletion strains, locus YLR058C, strain SHM2, active compounds read low 0.974 | S. cerevisiae deletion strains, locus YLR102C, strain apc9, active compounds read low 0.991 | S. cerevisiae deletion strains, locus YLR113W, strain HOG1, active compounds read low 0.976 | S. cerevisiae deletion strains, locus YLR221C, strain rsa3, active compounds read low 0.951 | S. cerevisiae deletion strains, locus YLR258W, strain gsy2, active compounds read low 0.962 | S. cerevisiae deletion strains, locus YLR262C, strain YPT6 (second series), active compounds read low 1.05 | S. cerevisiae deletion strains, locus YLR262C, strain YPT6, active compounds read low 1.21 | S. cerevisiae deletion strains, locus YLR268W, strain sec22, active compounds read low 0.969 | S. cerevisiae deletion strains, locus YLR330W, strain CHS5, active compounds read low 0.995 | S. cerevisiae deletion strains, locus YLR342W, strain FKS1 (second series), active compounds read low 0.945 | S. cerevisiae deletion strains, locus YLR342W, strain FKS1, active compounds read low 0.969 | S. cerevisiae deletion strains, locus YLR357W, strain rsc2, active compounds read low 0.986 | S. cerevisiae deletion strains, locus YLR371W, strain rom2, active compounds read low 0.986 | S. cerevisiae deletion strains, locus YLR384C, strain iki3, active compounds read low 1 | S. cerevisiae deletion strains, locus YLR418C, strain cdc73, active compounds read low 0.943 | S. cerevisiae deletion strains, locus YML016C, strain PPZ1, active compounds read low 0.979 | S. cerevisiae deletion strains, locus YML032C, strain rad52, active compounds read low 0.955 | S. cerevisiae deletion strains, locus YML120C, strain ndi1, active compounds read low 0.978 | S. cerevisiae deletion strains, locus YML124C, strain tub3, active compounds read low 0.991 | S. cerevisiae deletion strains, locus YMR078C, strain ctf18, active compounds read low 0.987 | S. cerevisiae deletion strains, locus YMR125W, strain sto1, active compounds read low 0.964 | S. cerevisiae deletion strains, locus YMR129W, active compounds read low 0.995 | S. cerevisiae deletion strains, locus YMR205C, strain PFK2, active compounds read low 0.908 | S. cerevisiae deletion strains, locus YMR223W, strain ubp8, active compounds read low 0.988 | S. cerevisiae deletion strains, locus YMR231W, strain pep5, active compounds read low 0.997 | S. cerevisiae deletion strains, locus YMR263W, strain SAP30, active compounds read low 0.997 | S. cerevisiae deletion strains, locus YMR307W, strain GAS1, active compounds read low 0.894 | S. cerevisiae deletion strains, locus YNL067W, strain RPL9B, active compounds read low 0.982 | S. cerevisiae deletion strains, locus YNL071W, strain lat1, active compounds read low 0.959 | S. cerevisiae deletion strains, locus YNL128W, strain TEP1, active compounds read low 0.984 | S. cerevisiae deletion strains, locus YNL153C, strain GIM3, active compounds read low 1 | S. cerevisiae deletion strains, locus YNL183C, strain NPR1, active compounds read low 0.946 | S. cerevisiae deletion strains, locus YNL209W, strain ssb2, active compounds read low 0.962 | S. cerevisiae deletion strains, locus YNL233W, strain BNI4, active compounds read low 0.959 | S. cerevisiae deletion strains, locus YNL250W, strain rad50, active compounds read low 0.988 | S. cerevisiae deletion strains, locus YNL271C, strain bni1, active compounds read low 0.982 | S. cerevisiae deletion strains, locus YNL298W, strain CLA4, active compounds read low 0.987 | S. cerevisiae deletion strains, locus YNL307C, strain MCK1, active compounds read low 0.969 | S. cerevisiae deletion strains, locus YNL322C, strain KRE1 (second series), active compounds read low 0.991 | S. cerevisiae deletion strains, locus YNR049C, strain mso1, active compounds read low 0.96 | S. cerevisiae deletion strains, locus YNR052C, strain pop2, active compounds read low 0.982 | S. cerevisiae deletion strains, locus YOL006C, strain TOP1, active compounds read low 0.759 | S. cerevisiae deletion strains, locus YOL012C, strain htz1 0.955 | S. cerevisiae deletion strains, locus YOL147C, strain pex11, active compounds read low 0.99 | S. cerevisiae deletion strains, locus YOR061W, strain CKA2, active compounds read low 0.969 | S. cerevisiae deletion strains, locus YOR069W, strain VPS5, active compounds read low 0.993 | S. cerevisiae deletion strains, locus YOR070C, strain gyp1, active compounds read low 0.944 | S. cerevisiae deletion strains, locus YOR080W, strain dia2, active compounds read low 1 | S. cerevisiae deletion strains, locus YOR083W, strain WHI5, active compounds read low 0.927 | S. cerevisiae deletion strains, locus YOR106W, strain vam3, active compounds read low 0.969 | S. cerevisiae deletion strains, locus YOR136W, strain idh2, active compounds read low 0.98 | S. cerevisiae deletion strains, locus YOR144C, strain elg1, active compounds read low 0.986 | S. cerevisiae deletion strains, locus YOR184W, strain ser1, active compounds read low 0.953 | S. cerevisiae deletion strains, locus YOR231W, strain MKK1, active compounds read low 0.973 | S. cerevisiae deletion strains, locus YOR265W, strain rbl2, active compounds read low 0.993 | S. cerevisiae deletion strains, locus YOR316C, strain cot1, active compounds read low 0.994 | S. cerevisiae deletion strains, locus YPL051W, strain arl3, active compounds read low 0.968 | S. cerevisiae deletion strains, locus YPL078C, strain atp4, active compounds read low 0.975 | S. cerevisiae deletion strains, locus YPL106C, strain sse1, active compounds read low 0.894 | S. cerevisiae deletion strains, locus YPL240C, strain hsp82, active compounds read low 0.986 | S. cerevisiae deletion strains, locus YPL241C, strain CIN2, active compounds read low 0.992 | S. cerevisiae deletion strains, locus YPL256C, strain CLN2, active compounds read low 0.982 | S. cerevisiae deletion strains, locus YPR119W, strain clb2, active compounds read low 0.988 | S. cerevisiae deletion strains, locus YPR141C, strain kar3, active compounds read low 0.991 | S. cerevisiae deletion strains, locus YPR163C, strain tif3, active compounds read low 0.988 | S. cerevisiae deletion strains, locus YPR167C, strain met16, active compounds read low 0.976 | S. cerevisiae deletion strains, strain wtn01, active compounds read low 0.974 | S. cerevisiae strains, strain wild type, active compounds read low 0.986
